Common to all, as to set-up: scale not given: direction of the effect not stated beside the values
Assay [1] deals with Protein translocase subunit SecA (Escherichia coli (strain K12)) (UniProt P10408). The experiment in a line: Assay to Identify E. coli SecA ATPase Inhibitors. The assay is classed as functional. The note with it: 30 µM.
Assay [2] deals with T1, Ubiquitin-activating enzyme e1, putative (Leishmania donovani (strain BPK282A1)) (UniProt E9BSI1).
T1 sequence (whole entry): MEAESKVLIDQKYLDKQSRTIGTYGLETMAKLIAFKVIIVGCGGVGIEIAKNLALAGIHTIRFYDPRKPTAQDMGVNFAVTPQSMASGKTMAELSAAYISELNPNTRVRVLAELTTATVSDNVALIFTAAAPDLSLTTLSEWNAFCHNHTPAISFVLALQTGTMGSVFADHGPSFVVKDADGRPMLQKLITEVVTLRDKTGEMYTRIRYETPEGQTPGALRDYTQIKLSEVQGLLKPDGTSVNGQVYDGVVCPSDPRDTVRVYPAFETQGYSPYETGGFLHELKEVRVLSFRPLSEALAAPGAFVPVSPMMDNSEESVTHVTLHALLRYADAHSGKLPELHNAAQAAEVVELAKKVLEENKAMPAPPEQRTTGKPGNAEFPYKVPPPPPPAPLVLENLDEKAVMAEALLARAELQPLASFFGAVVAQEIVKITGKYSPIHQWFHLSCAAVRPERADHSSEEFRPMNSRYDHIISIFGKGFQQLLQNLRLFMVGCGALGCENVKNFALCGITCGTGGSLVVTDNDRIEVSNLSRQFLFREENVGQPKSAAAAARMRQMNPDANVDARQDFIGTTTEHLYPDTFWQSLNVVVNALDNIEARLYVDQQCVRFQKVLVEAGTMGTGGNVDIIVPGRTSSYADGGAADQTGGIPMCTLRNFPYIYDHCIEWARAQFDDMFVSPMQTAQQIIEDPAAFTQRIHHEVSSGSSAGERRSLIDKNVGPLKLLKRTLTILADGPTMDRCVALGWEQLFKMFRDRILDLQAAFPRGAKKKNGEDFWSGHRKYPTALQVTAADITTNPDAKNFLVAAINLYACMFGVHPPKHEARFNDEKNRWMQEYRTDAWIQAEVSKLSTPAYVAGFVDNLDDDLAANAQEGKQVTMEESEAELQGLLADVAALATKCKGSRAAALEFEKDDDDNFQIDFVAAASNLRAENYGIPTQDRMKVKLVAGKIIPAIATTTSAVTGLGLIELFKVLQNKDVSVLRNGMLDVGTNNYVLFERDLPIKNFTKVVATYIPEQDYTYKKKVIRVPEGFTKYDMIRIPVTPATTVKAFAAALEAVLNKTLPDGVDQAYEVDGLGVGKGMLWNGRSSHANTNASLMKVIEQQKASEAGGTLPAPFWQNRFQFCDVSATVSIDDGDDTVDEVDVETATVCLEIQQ
The experiment in a line: Leishmania donovani Ubiquitin Activating Enzyme (LdE1). The note with it: 30 µM. It is filed as functional.

Assay [3] addresses AMP-activated protein kinase, AMPK (Homo sapiens) (UniProt P54646+O43741+P54619+Q9UGJ0+Q9Y478+Q13131+Q9UGI9). The experiment in a line: AMP-dependent Kinase enzyme assay. An in vitro enzyme assay that detects ADP turnover that is directly proportional to AMPK activity. This uses naive AMPK that is activated during the assay with MK-8722. It is filed as functional. To be noted: 30 µM.

Assay [4] concerns the target Sialic acid-binding Ig-like lectin 9 (Homo sapiens) (UniProt Q9Y336). The experiment in a line: Hs-Siglec9 ALPHAscreen SOP 20170721. To be noted: 10 µM. (Alpha assays give light when donor and acceptor beads are brought close together.)
Another assay relates to Trypanosoma cruzi. The experiment in a line: Trypanosoma cruzi phosphomannomutase and mannose-1-phosphate guanylyltransferase assay. It is filed as functional. To be noted: 10 µM.
The target of assay [5] is T2, Arginase-2, mitochondrial (Homo sapiens) (UniProt P78540).
T2 sequence (whole entry): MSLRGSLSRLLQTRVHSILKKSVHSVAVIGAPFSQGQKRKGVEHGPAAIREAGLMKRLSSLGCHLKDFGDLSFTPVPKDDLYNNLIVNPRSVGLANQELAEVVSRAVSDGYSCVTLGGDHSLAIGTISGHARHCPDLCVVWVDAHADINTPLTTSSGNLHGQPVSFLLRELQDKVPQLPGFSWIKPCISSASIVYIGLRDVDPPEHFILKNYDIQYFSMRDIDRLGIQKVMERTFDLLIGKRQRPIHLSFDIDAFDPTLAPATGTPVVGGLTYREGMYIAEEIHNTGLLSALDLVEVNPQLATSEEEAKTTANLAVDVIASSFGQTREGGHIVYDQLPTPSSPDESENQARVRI
The experiment in a line: in vitro enzyme assay to detect the production of urea directly proportional to the activity of Arginase II. Also: in the data most compounds retested in dose-response had high values. It is filed as functional. The note with it: 33.3 µM.

In assay [6] the target is T3, Proteasome subunit beta (Trypanosoma cruzi) (UniProt O96673).
T3 sequence (whole entry): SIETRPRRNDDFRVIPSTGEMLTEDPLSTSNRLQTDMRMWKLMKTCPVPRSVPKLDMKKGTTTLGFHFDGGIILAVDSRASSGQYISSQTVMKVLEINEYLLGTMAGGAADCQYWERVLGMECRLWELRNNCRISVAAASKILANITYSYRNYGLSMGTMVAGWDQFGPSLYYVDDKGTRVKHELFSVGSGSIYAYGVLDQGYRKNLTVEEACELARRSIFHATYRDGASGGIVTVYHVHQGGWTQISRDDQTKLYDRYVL
The experiment in a line: Trypanosoma cruzi proteasome chymotrypsin-like activity (TcProtChymo) assay. Also: in the data most compounds retested in dose-response had high values. The note with it: 9.37 µM. The assay is classed as functional.

The next assay is filed under the species Homo sapiens. The experiment in a line: To identify inhibition of the IFN signalling (Jak-Stat) pathway via expression of an eGFP reporter gene under the control of an IFN-stimulated response element (ISRE) containing MxA promoter. It is filed as functional. To be noted: 30 µM. In general terms: A reporter such as luciferase makes a cellular process visible.

Assay [7] concerns the target T4, Tyrosyl-tRNA synthetase, putative (Trypanosoma cruzi (strain CL Brener)) (UniProt Q4DSP6).
T4 sequence (whole entry): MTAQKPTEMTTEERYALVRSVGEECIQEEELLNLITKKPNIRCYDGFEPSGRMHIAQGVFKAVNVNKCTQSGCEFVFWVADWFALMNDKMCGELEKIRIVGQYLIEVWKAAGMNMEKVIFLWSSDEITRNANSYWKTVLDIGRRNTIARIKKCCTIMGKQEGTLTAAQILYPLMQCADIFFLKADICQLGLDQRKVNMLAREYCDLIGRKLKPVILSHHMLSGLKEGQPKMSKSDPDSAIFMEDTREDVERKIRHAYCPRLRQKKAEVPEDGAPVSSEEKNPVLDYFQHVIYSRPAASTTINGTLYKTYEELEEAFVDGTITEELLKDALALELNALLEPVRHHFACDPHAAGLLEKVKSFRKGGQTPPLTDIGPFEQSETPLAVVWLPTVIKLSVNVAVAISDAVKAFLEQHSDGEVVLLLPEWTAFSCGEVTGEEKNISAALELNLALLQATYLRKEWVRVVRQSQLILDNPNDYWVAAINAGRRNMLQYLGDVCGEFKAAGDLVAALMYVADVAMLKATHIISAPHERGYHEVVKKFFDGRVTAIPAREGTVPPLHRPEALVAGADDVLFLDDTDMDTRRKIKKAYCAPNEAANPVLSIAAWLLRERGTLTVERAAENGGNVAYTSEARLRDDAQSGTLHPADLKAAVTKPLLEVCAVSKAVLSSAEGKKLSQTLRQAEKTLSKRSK
The experiment in a line: Trypanosoma cruzi tyrosyl tRNA synthetase (TcYRS) _High Tyrosine SOP. Also: in the data most compounds retested in dose-response had high values. The assay is classed as functional. To be noted: 30 µM.

Assay [8] addresses T4, Tyrosyl-tRNA synthetase, putative (Trypanosoma cruzi (strain CL Brener)). The experiment in a line: Trypanosoma cruzi tyrosyl tRNA synthetase (TcYRS) SOP. The assay is classed as functional. To be noted: 30 µM.
Assay [9] has as its target Chromo domain-containing protein 1 (Saccharomyces cerevisiae (strain ATCC 204508 / S288c) (Baker's yeast)) (UniProt P32657). The experiment in a line: ScCHD-1 Enzyme Inhibition Assay. Also: in the data most compounds retested in dose-response had high values. It is filed as functional. The note with it: 30 µM.

For some of these results: Potency and affinity values are given separately.

Protein translocase subunit SecA (Escherichia coli (strain K12)), sequence (P10408 whole entry): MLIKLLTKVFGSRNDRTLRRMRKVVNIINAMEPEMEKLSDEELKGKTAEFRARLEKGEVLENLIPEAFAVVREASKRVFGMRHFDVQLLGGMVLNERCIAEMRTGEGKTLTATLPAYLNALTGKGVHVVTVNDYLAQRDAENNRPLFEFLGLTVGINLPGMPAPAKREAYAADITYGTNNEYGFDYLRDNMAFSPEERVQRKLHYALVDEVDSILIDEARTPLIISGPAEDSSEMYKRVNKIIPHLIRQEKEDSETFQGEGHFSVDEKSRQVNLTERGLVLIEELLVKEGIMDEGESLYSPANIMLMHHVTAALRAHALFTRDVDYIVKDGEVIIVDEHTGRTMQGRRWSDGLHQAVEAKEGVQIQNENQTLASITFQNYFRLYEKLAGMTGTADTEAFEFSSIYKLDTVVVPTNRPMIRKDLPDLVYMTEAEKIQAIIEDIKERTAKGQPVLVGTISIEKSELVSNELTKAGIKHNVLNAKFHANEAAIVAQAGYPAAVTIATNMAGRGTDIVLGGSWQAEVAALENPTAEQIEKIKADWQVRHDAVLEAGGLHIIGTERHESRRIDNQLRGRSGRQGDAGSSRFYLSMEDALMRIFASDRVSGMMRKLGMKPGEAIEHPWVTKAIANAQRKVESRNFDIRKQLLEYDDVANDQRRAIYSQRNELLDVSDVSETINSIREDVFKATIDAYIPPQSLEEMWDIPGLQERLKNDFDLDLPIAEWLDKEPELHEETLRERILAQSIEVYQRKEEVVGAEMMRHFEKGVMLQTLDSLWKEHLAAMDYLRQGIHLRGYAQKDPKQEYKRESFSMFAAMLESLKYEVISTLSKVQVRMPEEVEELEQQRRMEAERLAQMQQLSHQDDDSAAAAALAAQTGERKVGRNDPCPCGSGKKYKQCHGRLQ
Sialic acid-binding Ig-like lectin 9 (Homo sapiens), sequence (Q9Y336 whole entry): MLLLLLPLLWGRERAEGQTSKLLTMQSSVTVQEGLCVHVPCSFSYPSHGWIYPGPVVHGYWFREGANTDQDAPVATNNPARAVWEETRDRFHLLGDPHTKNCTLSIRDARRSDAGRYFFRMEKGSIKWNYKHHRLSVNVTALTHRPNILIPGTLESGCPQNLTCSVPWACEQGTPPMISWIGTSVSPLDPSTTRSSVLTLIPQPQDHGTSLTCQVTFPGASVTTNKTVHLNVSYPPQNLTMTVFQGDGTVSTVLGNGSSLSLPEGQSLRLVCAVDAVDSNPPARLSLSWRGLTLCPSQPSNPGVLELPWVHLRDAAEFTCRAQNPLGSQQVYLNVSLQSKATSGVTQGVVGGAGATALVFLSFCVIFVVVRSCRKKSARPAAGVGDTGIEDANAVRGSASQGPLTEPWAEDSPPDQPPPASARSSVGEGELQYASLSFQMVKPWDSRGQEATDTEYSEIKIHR
Chromo domain-containing protein 1 (Saccharomyces cerevisiae (strain ATCC 204508 / S288c) (Baker's yeast)), sequence (P32657 whole entry, the tested form may be a part): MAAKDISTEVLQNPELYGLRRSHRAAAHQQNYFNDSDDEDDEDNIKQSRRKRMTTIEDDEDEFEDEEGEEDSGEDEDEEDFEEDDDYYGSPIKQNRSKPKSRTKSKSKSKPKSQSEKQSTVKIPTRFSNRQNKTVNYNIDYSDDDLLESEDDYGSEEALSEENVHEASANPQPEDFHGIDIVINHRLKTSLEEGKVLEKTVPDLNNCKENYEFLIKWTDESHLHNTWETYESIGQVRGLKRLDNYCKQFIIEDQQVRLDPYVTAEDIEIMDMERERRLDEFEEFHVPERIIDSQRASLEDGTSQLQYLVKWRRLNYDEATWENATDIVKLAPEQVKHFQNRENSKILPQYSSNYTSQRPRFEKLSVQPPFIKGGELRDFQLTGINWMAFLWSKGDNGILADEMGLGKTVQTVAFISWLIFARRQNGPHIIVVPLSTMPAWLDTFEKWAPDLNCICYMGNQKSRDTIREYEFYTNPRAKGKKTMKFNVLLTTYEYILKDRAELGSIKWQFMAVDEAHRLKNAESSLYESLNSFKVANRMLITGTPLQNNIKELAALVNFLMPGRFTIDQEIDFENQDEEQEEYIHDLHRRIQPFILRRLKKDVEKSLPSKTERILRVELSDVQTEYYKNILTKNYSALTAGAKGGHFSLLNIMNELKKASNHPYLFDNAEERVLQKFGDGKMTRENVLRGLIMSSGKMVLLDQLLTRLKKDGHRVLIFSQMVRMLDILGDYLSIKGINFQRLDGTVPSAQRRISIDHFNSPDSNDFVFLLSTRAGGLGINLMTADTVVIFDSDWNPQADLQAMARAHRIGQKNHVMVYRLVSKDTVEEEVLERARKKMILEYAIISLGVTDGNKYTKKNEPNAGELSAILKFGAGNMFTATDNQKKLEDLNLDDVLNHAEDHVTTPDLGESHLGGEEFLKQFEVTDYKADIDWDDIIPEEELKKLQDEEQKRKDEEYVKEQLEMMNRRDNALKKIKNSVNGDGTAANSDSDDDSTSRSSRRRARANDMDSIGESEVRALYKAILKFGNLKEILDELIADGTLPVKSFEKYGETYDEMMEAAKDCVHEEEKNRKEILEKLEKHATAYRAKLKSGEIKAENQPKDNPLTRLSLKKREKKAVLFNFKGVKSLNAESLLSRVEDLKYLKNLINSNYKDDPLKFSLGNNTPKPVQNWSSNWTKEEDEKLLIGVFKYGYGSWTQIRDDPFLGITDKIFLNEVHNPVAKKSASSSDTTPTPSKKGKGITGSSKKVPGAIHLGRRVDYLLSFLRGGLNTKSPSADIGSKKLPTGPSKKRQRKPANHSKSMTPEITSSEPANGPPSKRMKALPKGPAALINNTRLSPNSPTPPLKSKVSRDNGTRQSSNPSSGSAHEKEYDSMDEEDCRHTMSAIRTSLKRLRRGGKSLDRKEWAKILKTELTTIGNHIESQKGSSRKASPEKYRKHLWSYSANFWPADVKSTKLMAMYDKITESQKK

In the case of `CC(C)c1ccc(CN2CCC3(CCCN(c4nncs4)C3)C2)cc1` (stereo unspecified), the Percent Effect was -5.12% in assay [1]; 2.7% in assay [2]; -2.41% in [3]; 37.5% in assay [4]; 9.87% in the assay on Trypanosoma cruzi; -1.74% in assay [5]. Also, the Percent Effect in [6] was 1.97%; in the assay filed under Homo sapiens it was -25%; in [7], 4.3%; in assay [8] it was 13.6%; in assay [9], -4.2%.

Take `Cc1[nH]ccc1C(=O)Nc1cccc(CN2CCC(CO)CC2)c1`: the Percent Effect in assay [1] is -3.65%; in assay [2], 23.7%; in [3] it was -7.05%; in assay [4], -13.3%; in the assay on Trypanosoma cruzi, 0.876%; in [5] it was -17.8%. Moreover, the Percent Effect in assay [6] was 8.34%; in the assay listed under Homo sapiens, 30.6%; in assay [7], 3.19%; in assay [8] it was 13%; in [9] it was -9.32%.

For the compound `O=C(NCCOCC(F)(F)F)c1ccc(-c2ccco2)[nH]c1=O`, the Percent Effect in assay [1] was -1.86%; in assay [2] it was 8.11%; in assay [3], 3.08%; in assay [4], 3.06%; with Trypanosoma cruzi, -6.13%; in [5] it was -0.802%. Besides, the Percent Effect in [6] is 8.29%; in the assay filed under Homo sapiens, 19.7%; in assay [7], 6.4%; in assay [8], 11.1%; in [9], -6.31%.

Consider `CC(C)NC(=O)Cn1cc(-c2ccccc2)cn1`, for which the Percent Effect in assay [1] was -1.92%; in assay [2], 6.33%; in [3], 6.33%; in assay [4], -0.321%; with Trypanosoma cruzi it was 2.15%; in [5], 3.23%. The Percent Effect is 13.7% in [6]; -2.22% in the assay listed under Homo sapiens; 4.17% in assay [7]; 10.1% in assay [8]; 1.99% in assay [9].

Take `c1ccc(-n2ncc(CNCC3CCCN3c3cccnn3)n2)cc1` (stereo unspecified): the Percent Effect in assay [1] was -3.03%; in assay [2], -28.9%; in assay [3] it was -19.7%; in assay [4] it was 8.84%; in the assay with Trypanosoma cruzi it was 11.7%; in [5], -5.4%. In addition, the Percent Effect in assay [6] was -3.64%; in the assay filed under Homo sapiens, 6.81%; in [7], 12.3%; in assay [8] it was 18.5%; in [9] it was 0.0713%.

As to `CCc1ncncc1C(=O)NCCN1CCC(C)CC1`, the Percent Effect was -1.34% in assay [1]; -4.17% in assay [2]; -7.77% in assay [3]; 0.13% in [4]; 5.54% with Trypanosoma cruzi; -2.21% in assay [5]. The Percent Effect in assay [6] is 4.21%; in the assay listed under Homo sapiens, -30.7%; in assay [7] it was 1.05%; in [8], 0%; in assay [9], -2.04%.

As for `Cc1cc(C)nc(NC(=O)C(C)Oc2ccc3c(c2)OCO3)n1` (stereo unspecified), the Percent Effect in [1] is -1.24%; in [2], 5.2%; in [3], -2.31%; in assay [4], 4.95%; in the assay on Trypanosoma cruzi, 5.21%; in assay [5] it was 0%. Besides, the Percent Effect was 19.6% in assay [6]; 5.23% in the assay filed under Homo sapiens; 8.6% in assay [7]; 18.5% in [8]; -2.76% in [9].

As to `CNC(=O)c1ccc(OC2CCN(S(C)(=O)=O)CC2)c(Cl)c1`, the Percent Effect in assay [1] was -2.46%; in assay [2] it was 4.17%; in assay [3] it was -2.06%; in [4], -2.97%; in the assay with Trypanosoma cruzi, 0.68%; in [5], 2.65%. Also, the Percent Effect was 14.7% in assay [6]; 24.7% in the assay filed under Homo sapiens; 6.32% in [7]; 10.3% in assay [8]; -2.92% in assay [9].

Consider `Nc1ncc2c(n1)CN(C1CCCC1)C2=O`, for which the Percent Effect in assay [1] was -4.34%; in assay [2], 10.4%; in assay [3], -3.73%; in assay [4], 9.11%; in the assay on Trypanosoma cruzi, 4.82%; in assay [5], -168%. Further, the Percent Effect was 19.5% in assay [6]; -17.3% in the assay listed under Homo sapiens; 10.8% in assay [7]; 21% in assay [8]; 121% in assay [9].

For the compound `Cc1cc(NC(=O)CN2CCn3c(nnc3C(C)C)C2)no1`, the Percent Effect in assay [1] is -2.36%; in assay [2], 7.79%; in assay [3], 2.84%; in assay [4], -23.1%; in the assay on Trypanosoma cruzi, 2.25%; in assay [5], -5.26%. Further, the Percent Effect in [6] is 16.6%; in the assay listed under Homo sapiens, 25.4%; in assay [7], 5.71%; in assay [8], 25.9%; in assay [9] it was -21.2%.

As for `O=C(c1ncccn1)N1C[C@H]2CCC[C@@]2(COCc2ccncc2)C1`, the Percent Effect in assay [1] was -1.29%; in assay [2], 23.4%; in assay [3], -4.05%; in assay [4] it was -10.3%; in the assay on Trypanosoma cruzi it was 4.63%; in assay [5], 4.52%. The Percent Effect in [6] was 13.9%; in the assay filed under Homo sapiens, 11.8%; in assay [7] it was 3.17%; in assay [8], 14.1%; in [9], -11.1%.

For the origin of these results see ChEMBL document CHEMBL3988442, “University of Dundee, Small-Polar-MMV Screening Library” (2021).
